Hit rate of the full screen: of about 420,000 compounds, about 64,000 (15%) were called active. Roughly 27% stayed inconclusive and do not appear here. Calls come from the whole dose curve; as a rule, active = well fitted inhibition curve with a large enough effect; inconclusive = small, poorly fitted or top-dose-only effect; inactive = flat fitted curve, though single readings scatter. Not all results are given here. A call without a number means that no potency is given here.
Experiment: qHTS for Inhibitors of human tyrosyl-DNA phosphodiesterase 1 (TDP1): qHTS in cells in absence of CPT; note: nearly all actives have a fitted effect of over 55% in size
Details: DT40 Tdp1-/- hTDP1 cells, no CPT, ATP luminescence, 48 h; activity change, negative = growth inhibition: at 46.2 µM (top of the series)
Summary of the method: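 A cellular qHTS used chicken DT40 cells lacking endogenous Tdp1 but carrying stably transfected human TDP1. Compounds were applied without camptothecin, and cell growth kinetics were judged by ATP-dependent luminescence after ≥48 hr.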
Potency is the fitted concentration of half-maximal effect.

Structure (SMILES)	Potency	activity change, negative = growth inhibition
Cc1nc(NC(=O)C23CCC(C)(C(=O)O2)C3(C)C)sc1C (stereo unspecified)	inactive	
CCOC(=O)c1ccc2[nH]c(C)c(CN3CCN(C)CC3)c(=O)c2c1	inactive	
Cc1cc(C)n(C(=O)c2ccc(C)c(S(=O)(=O)N3CCOCC3)c2)n1	inactive	
Cc1noc(NS(=O)(=O)c2ccc(N3CC(O)=C(c4ccccc4)C3=N)cc2)c1C	inactive	
O=C(NNC(=O)c1ccccc1O)c1ccccc1O	2.91 µM (active)	
COc1ccccc1-c1c(C#N)c(N)nc2c1CCC2	inactive	
Cc1[nH]n(-c2cccc(Cl)c2)c(=O)c1-c1ccc(Cl)cc1	16.4 µM (active)	
CCC1=C(C(=O)OC)C(c2cc(OC)ccc2OC)C(C#N)=C(N)O1 (stereo unspecified)	inactive	
COc1cccc(C(=O)NNC(=O)c2cccc(F)c2)c1	inactive	
c1ccc2c(c1)OC1OC2Oc2ccccc21	inactive	
Fc1c(F)c(C(F)(F)F)c(F)c(F)c1N1CCN(c2ccc3nnc(C(F)(F)F)n3n2)CC1	23.1 µM (active)	
Cc1nc(-c2ccc(Cl)cc2)sc1C1(C)CC(c2ccc(Br)cc2)=NO1 (stereo unspecified)	inactive	
N=c1c2c(-c3ccccc3)c(-c3ccccc3)oc2ncn1Cc1ccco1	20.6 µM (active)	
CC(=O)N1CCN(CC(c2ccccc2)c2ccccc2)CC1	inactive	
CCC(=O)N1CCC(C)(C(=O)Nc2cc(OC)c(OC)c(OC)c2)C1 (stereo unspecified)	inactive	
CNC(=O)NC(=O)CSc1nnc(-c2ccc(F)cc2)n1CC1CCCO1 (stereo unspecified)	inactive	
COc1ccc2cc(C(=O)NCC3CCCO3)[nH]c2c1 (stereo unspecified)	inactive	
CC(=O)N1CCC2(CCCN(Cc3ccccc3)C2)CC1	inactive	
NC(=O)c1cc(-c2cccnc2)nc2ccc(Br)cc12	inactive	
CCc1nccn1CCC(=O)N1CCCC(N2CCN(c3ccccc3F)CC2)C1 (stereo unspecified)	inactive	
Cn1cc(CCC(=O)NCc2ccc3c(c2)OCO3)c2ccccc21	inactive	
CCN(CC)C(=O)C1=C(C)N(Cc2ccccc2)C(=O)C(CC(=O)NC(c2ccccc2)c2ccccc2)C1 (stereo unspecified)	18.4 µM (active)	

Structure (SMILES)	Potency	activity change, negative = growth inhibition
COC(=O)C1=C(C(=O)c2ccc(C)cc2)C(c2ccccc2)n2nnnc2N1 (stereo unspecified)	inactive	
CCOC(=O)C1=C(CSc2nccn2C)NC(=O)NC1c1ccc(OC)cc1 (stereo unspecified)	inactive	
COc1ccc(Cn2nnc3c(=O)[nH]c(C4CCN(C(=O)c5ccccc5Cl)CC4)nc32)cc1	inactive	
O=C1/C(=C/c2ccc3c(c2)OCO3)CCC/C1=C\c1ccc2c(c1)OCO2	inactive	
C/C(O)=C\c1nc(=O)c2c(C)cc(C)nc2n1-c1ccccc1	inactive	
CCN(C(=O)COC(=O)CCOc1cccc(C)c1)c1c(N)n(Cc2ccccc2)c(=O)[nH]c1=O	18.4 µM (active)	
Cc1ccc(C(=O)CC2(O)C(=O)N(CCc3ccccc3)c3ccc(Br)cc32)cc1 (stereo unspecified)	16.4 µM (active)	
CCOC(=O)c1ccc(NC(=O)Cn2nnc(-c3ccc(C)cc3)n2)cc1	inactive	
CCc1cccc(C)c1N(C(=O)Cn1c(CO)nc2ccccc21)C(C)COC (stereo unspecified)	inactive	
COc1ccccc1NC(=O)Cn1cnc2ccc(S(=O)(=O)N3CCC(C)CC3)cc2c1=O	23.1 µM (active)	
COc1cccc(CNS(=O)(=O)c2cc3c(cc2C)n(C)c(=O)c(=O)n3C)c1	inactive	
Cc1ccnc(NS(=O)(=O)c2ccc(NC(=O)c3ccc(S(=O)(=O)N4CCOCC4)cc3)cc2)n1	inactive	
O=C(Cc1ccccc1)NNC1CC(=O)N(c2ccc(Br)cc2)C1=O (stereo unspecified)	inactive	
Cc1cc(S(=O)(=O)NCC(C)C)ccc1OCC(=O)NC1CC1	inactive	
C=CCn1cc(Cl)cc(C(=O)Nc2ccccc2)c1=O	inactive	
O=C(O)c1ccc(-n2cccc2)cc1O	inactive	
Cc1cc(O)c(C2(O)C(=O)Nc3ccccc32)cc1C (stereo unspecified)	inactive	
CCOC(=O)C(C(=O)OCC)C(C#N)c1ccccc1 (stereo unspecified)	inactive	
COc1ccc(-n2nc(C(=O)NCC(=O)N3CCCCCC3)c3ccccc3c2=O)cc1Cl	23.1 µM (active)	
O=C(N/N=C/c1cccc(OC(=O)c2ccc([N+](=O)[O-])cc2)c1)c1cccnc1	inactive	
COc1cccc(-c2cc3nc4c(c(N5CCC6(CC5)OCCO6)n3n2)CCCC4)c1	20.6 µM (active)	
COc1ccccc1C(=O)NC(=S)NC12CC3CC(CC(C3)C1)C2	inactive	

Structure (SMILES)	Potency	activity change, negative = growth inhibition
Cc1cccc(OCCSc2nc3ccccc3n2CC(=O)N2CCCCC2)c1C	23.1 µM (active)	
COc1ccccc1N1CCN(c2ncnc3onc(-c4cccc(Cl)c4)c23)CC1	inactive	
O=C(CCSc1ccccc1)N1CCN(c2ccccc2F)CC1	inactive	
O=C(CSc1ccc(/C=N/NC(=O)c2cccc(F)c2)o1)Nc1ccccc1	inactive	
CCOc1ccc(N(Cc2ccccc2)C(=O)c2nc(S(C)(=O)=O)ncc2Cl)cc1	0.58 µM (active)	
N#CCSc1nn(-c2ccc(F)cc2)c(=S)s1	inactive	
Cc1cc2c(cc1S(=O)(=O)CCC(=O)NCc1ccccc1)OCC(=O)N2	inactive	
Cc1ccc(NS(=O)(=O)c2cn(C)c(=O)n(C)c2=O)c(C)c1	inactive	
COc1ccc(NS(=O)(=O)c2ccc(NC(C)=O)cc2)cc1OC	6.51 µM (active)	
O=C1CN(C(=O)COC(=O)C2CC(=O)N(Cc3ccco3)C2)c2ccccc2N1 (stereo unspecified)	inactive	
CC(=NC1CCN(Cc2ccccc2)CC1)c1c(O)[nH]c(=O)[nH]c1=O	inactive	
O=C1/C(=C/c2ccc(F)cc2)SC(=S)N1NS(=O)(=O)c1ccccc1	inactive	
CC1=C(C(=O)N2CCOCC2)CC(CC(=O)NCc2cccs2)C(=O)N1CCCN1CCCC1=O (stereo unspecified)	inactive	
CCNS(=O)(=O)c1ccc(NC(=O)CSc2nc(-c3ccco3)cc(C(F)(F)F)n2)cc1	7.31 µM (active)	
COc1cc(C2C(C(=O)Nc3ccccc3OC)=C(C)Nc3ncnn32)ccc1O (stereo unspecified)	inactive	
CN1CCN(C(=O)CCc2ncc(C(F)(F)F)cc2Cl)CC1	inactive	
Cc1c(C(=O)NCCN2C(=O)S/C(=C\c3cccs3)C2=O)cccc1[N+](=O)[O-]	inactive	
CC1(C)Cc2cccc(OCC(N)=O)c2O1	inactive	
COc1cccc(NC(=O)CC(c2ccc(OC(C)C)cc2)c2ccccc2OC)c1 (stereo unspecified)	11.6 µM (active)	
CC1=NNC(=O)C1CC(=O)N/N=C/c1ccncc1 (stereo unspecified)	inactive	
Nc1cc(=O)n(Cc2ccccc2)c(=O)n1Cc1ccccc1	inactive	
CS(=O)(=O)Nc1ccccc1C(=O)OCC(=O)NC1CC1	inactive	

Structure (SMILES)	Potency	activity change, negative = growth inhibition
O=C(CSc1nc2ccc(Nc3nc(N4CCOCC4)nc(N4CCOCC4)n3)cc2s1)NCc1ccco1	13 µM (active)	
Cc1cccc(N=C2NN=C(c3c[nH]c4ccccc34)CS2)c1	inactive	
Cc1ccc(-c2c(C)n([O-])c3c([n+]2=O)CCC3)cc1	inactive	
Cc1cccc(N(C(=O)c2csnn2)C(C(=O)NCc2ccccc2)c2ccncc2)c1 (stereo unspecified)	inactive	
Cc1cccc(C)c1NC(=O)c1ccc(CN2CCc3ccccc3C2)cc1	20.6 µM (active)	
COc1ccc(CNC2CCCCC2)cc1	inactive	
O=C(COC(=O)C12CC3CC(CC(C3)C1)C2)NCc1ccco1	inactive	
COC(=O)c1ccc(COc2ccc(/C=N/NC(=O)C(=O)Nc3ccc(OC)cc3)cc2OC)o1	inactive	
c1ccc(CC2CCN(c3nc4ccccc4n4cnnc34)CC2)cc1	inactive	
CCN(c1ccccc1)S(=O)(=O)c1ccc(NC(=O)C(C)(C)C)cc1	inactive	
O=C(Cn1nnc(-c2ccccc2)n1)N/N=C/c1ccc(-c2ccc(Cl)cc2)o1	inactive	
Cc1cccc2sc(N(CCCN(C)C)C(=O)CCS(=O)(=O)c3ccccc3)nc12	1.64 µM (active)	
O=C(NCc1ccc2c(c1)OCO2)c1ccc2c(c1)C(=O)N(CC1CCCO1)C2=O (stereo unspecified)	inactive	
COc1ccc2ccn(C)c2c1	inactive	
CCOc1ccc(CCNC(=O)Cn2nc(CC)n3c(cc4sc(CC)cc43)c2=O)cc1OCC	inactive	
CCOc1ccc(OCC)c(Nc2nc3ccccc3n3nnnc23)c1	inactive	
C[C@@H]1CN([C@H](C)CO)C(=O)CCCn2nncc2CO[C@@H]1CN(C)C(=O)OCc1ccccc1	inactive	
O=C(Nc1ccc(OC(F)(F)F)cc1)c1ccc2c(c1)no[n+]2[O-]	3.66 µM (active)	
Cc1ccc(CCn2c3c(c4ccccc42)CN(C)CC3)cn1	inactive	
CC(=O)Nc1ccccc1C(=O)C(=O)Nc1ccc(F)cc1	inactive	
O=C1OCCC1=COCCCCOC=C1CCOC1=O	inactive	
COc1ccc(CCC(=O)OCC(=O)Nc2ccc(C)c(S(=O)(=O)N(C)C)c2)cc1	inactive	

Structure (SMILES)	Potency	activity change, negative = growth inhibition
CC(CN1CCC(n2nccc2NC(=O)C2CCCC2)CC1)c1ccccc1 (stereo unspecified)	inactive	
CCCn1c(N)c(C(=O)CSc2nnc3n2CCCCC3)c(=O)[nH]c1=O	inactive	
Cc1ccc(N(C(=O)C(F)(F)F)C(C(=O)NC2CCCCC2)c2ccncc2)cc1C (stereo unspecified)	18.4 µM (active)	
Cc1ccc(C)c(N(CC(=O)NCc2ccco2)C(=O)CCC(=O)Nc2ccccn2)c1	inactive	
CC(C)c1ccc(C2C(C(=O)c3ccco3)=C(O)C(=O)N2CC2CCCO2)cc1 (stereo unspecified)		-77.9% (active)
COc1ccc(-c2[nH]ncc2CN(C)Cc2cc(C)[nH]n2)c(F)c1	inactive	
Cc1ncoc1C(=O)NCCC(c1ccccc1)c1ccccc1	inactive	
CCOc1ccc(NC(=O)C(CC(C)C)N2Cc3ccccc3C2=O)cc1 (stereo unspecified)	inactive	
Cc1cccc(Cn2c(=O)n(CCC(=O)NCCc3ccc(Cl)cc3)c(=O)c3sccc32)c1	inactive	
C=CCNC(=O)c1ccc2c3n(nc2c1)-c1ccc(C)cc1CO3	18.4 µM (active)	
O=S(=O)(NC1CCCCC1)c1ccc(F)c2ccccc12	inactive	
CCNC(=S)N(CCN(CC)CC)Cc1cc2cc3c(cc2[nH]c1=O)OCCO3	inactive	
O=C(Nc1ccc(S(=O)(=O)Nc2nccs2)cc1)c1cc(-c2ccncc2)nc2ccccc12	inactive	
COc1ccc(-c2noc(COc3ccc(Cl)c(C)c3)n2)cc1	inactive	
CCCC(=O)N1CCC(CCC(=O)NC2CC2)CC1	inactive	
Cc1cc(=O)n2nc(N3CCCC(C(=O)NCCC4=CCCCC4)C3)sc2n1 (stereo unspecified)	inactive	
CC(=O)Nc1ccc2nc(NC(=O)CS(=O)(=O)c3ccc(F)cc3)sc2c1	inactive	
CCOc1ccc2[nH]c(=O)c(CN(CCCO)C(C)=O)cc2c1	inactive	

From PubChem BioAssay AID686978 (National Center for Advancing Translational Sciences (NCATS), 2013)
